Assay outcomes as filed in PubChem BioAssay.
Chronic BCR inh: qHTS Assay to Find Inhibitors of Chronic Active B-Cell Receptor Signaling. ABC-DLBCL IkBa-CBG/CBR reporter, luminescence ratio, 4 h. Potency, µM (highest dose often 46.1 µM), inactives show top-dose activity change, negative = inhibition, most hits filed as inhibitors. AID 493014, 2011. 0.05% of 340,000 active; active = well fitted inhibition curve with a large enough effect in the signal ratio, with a control signal flat, not every such curve was filed as active; inconclusive = small, poorly fitted or top-dose-only effect, or effect the other way, or a change in a side signal; the % refers to the signal ratio;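 note: potency is the fitted concentration of half-maximal effect; plate controls were basal doxycycline-induced cells for no effect and cells given 10 µM MG132 for full effect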
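TMD8 ABC-DLBCL cells carrying doxycycline-inducible green luciferase fused to IkappaBalpha plus unfused red luciferase were exposed to compounds (up to 46 uM) for 4 hrs at 37C. Activity came from the overlap-corrected green/red luminescence ratio.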
Tb PFK inh-1: qHTS Assay to Find Inhibitors of T. brucei phosphofructokinase; ATP-dependent 6-phosphofructokinase (Trypanosoma brucei brucei), O15648; T. brucei PFK, ADP-Glo luminescence; Potency, µM (doses to about 57.5 µM), without a hit: at the highest dose activity, negative = inhibition, usual class: inhibitors; 0.17% of 330,000 active;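 note: potency is the fitted concentration of half-maximal effect; 0% = uninhibited 1x PFK enzyme wells and -100% = no-enzyme wells; nearly all actives have a fitted effect of over 60% in size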
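Compounds were pin-transferred as a titration series up to 57 uM into substrate buffer (0.5 mM F6P, 0.1 mM ATP, pH 8.0), then 1.25 nM PFK was added and reactions ran 45 min before ADP-Glo detection.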
Pin1 inh: qHTS Assay to Find Inhibitors of Pin1; Pin1 FP peptide displacement, HiFluor488, 10 min; Potency, µM (series often up to 115 µM), inactives show at the top dose activity, negative = inhibition, actives largely listed as inhibitors; 0.009% of 390,000 active; active = well fitted inhibition curve with a large enough effect in the polarisation, with a control signal flat, not every such curve was filed as active; inconclusive = small, poorly fitted or top-dose-only effect, or effect the other way, or a change in a side signal; inactive = no such curve, though single readings can be large or run the other way; the % refers to the polarisation; note: potency is the fitted concentration of half-maximal effect; % is set by controls: 0 for no effect and ±100 for the full control effect
PGK inhibitor: qHTS Assay to Find Inhibitors of Phosphoglycerate Kinase | Phosphoglycerate kinase, glycosomal (Trypanosoma brucei brucei), P07378 | PGK/GAPDH coupled, Kinase-Glo luminescence, 60 min | Potency, µM (top dose mostly 57.5 µM), inactives show at the top dose activity change, negative = inhibition, usual class: inhibitors | 0.043% of 380,000 active | AID 602233, 2012; note: potency is the fitted concentration of half-maximal effect; % is set by controls: 0 for no effect and ±100 for the full control effect; nearly all actives have a fitted effect of over 60% in size
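Luminescent ATP detection (Kinase-Glo Plus) follows a 60-minute room-temperature incubation, with wells lacking PGK as controls. Buffer: 100 mM TEA (pH 7.6), 5 mM MgCl2, 0.01% Tween-20. Coupling enzyme GAPDH (100 nM final) supplies unstable 1,3-BPG in-well.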
PI4K2A block: qHTS for small molecular inhibitors of PI4K2A; activity change, negative = inhibition, % at 76.9 µM; Phosphatidylinositol 4-kinase type 2-alpha (Homo sapiens), Q9BTU6; purified PI4K2A, ADP-Glo luminescence, 1 h; active compounds read low; 0.13% of 420,000 active; in the data active = activity change below about -50%; inconclusive = mostly about -30% to -49%;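 note: -100% = wells without enzyme as full effect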
Target sequence (Q9BTU6 whole entry, looked up): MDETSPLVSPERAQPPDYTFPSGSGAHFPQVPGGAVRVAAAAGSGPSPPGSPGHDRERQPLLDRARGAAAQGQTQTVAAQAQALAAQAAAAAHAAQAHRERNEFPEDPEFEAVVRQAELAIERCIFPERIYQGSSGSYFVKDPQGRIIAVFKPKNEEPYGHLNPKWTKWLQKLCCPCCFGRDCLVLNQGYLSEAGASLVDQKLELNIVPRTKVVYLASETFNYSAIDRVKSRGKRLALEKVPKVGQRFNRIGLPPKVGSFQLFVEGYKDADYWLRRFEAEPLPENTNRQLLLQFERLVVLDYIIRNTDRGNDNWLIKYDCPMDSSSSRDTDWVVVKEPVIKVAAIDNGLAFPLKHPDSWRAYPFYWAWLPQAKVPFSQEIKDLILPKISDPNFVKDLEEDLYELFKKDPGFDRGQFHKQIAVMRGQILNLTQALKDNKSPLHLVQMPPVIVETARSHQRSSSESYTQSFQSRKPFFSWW
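PI4K2A activity was measured by ADP-Glo luminescence: enzyme (4 ug/mL stock) and phosphatidylinositol (1.2 mM stock) in Tris pH 7.5/MgCl2/EGTA/Triton X-100 buffer were reacted with ATP (300 microM stock) for one hour at ambient temperature.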
TbPFK ATP: Tb PFK orthogonal confirmatory assay using ATP depletion (Kinase-Glo Plus) as an alternative measure of Tb PFK activity: Hit Validation | shares compounds with Tb PFK inh-1 | Tb PFK enzyme, ATP depletion, Kinase-Glo Plus luminescence | Potency, µM (highest dose often 57.5 µM), for inactives: at the highest dose inhibition | 47% of 1,100 active; calls by dose curve; note: potency is the fitted concentration of half-maximal effect; nearly all actives have a fitted effect of over 60% in size
Tb PFK inh-2: Inhibitors of T. brucei phosphofructokinase: Hit Validation | 41% of 1,100 active | Potency, µM (top dose mostly 57.5 µM), inactives show at the top dose activity change, negative = inhibition, usual class: inhibitors | shares compounds with Tb PFK inh-1 | purified T. brucei PFK, ADP-Glo luminescence, 45 min;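 note: potency is the fitted concentration of half-maximal effect; plate controls were full PFK enzyme control for no effect and no enzyme control for full effect; nearly all actives have a fitted effect of over 60% in size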
Numbers without * were called inactive; i = inactive; ? = inconclusive; . = not tested or not shown. Most compounds without a hit are left out; they make up all but 0.34% or so of the library. Unless noted, calls come from the whole dose curve; as a rule, active = well fitted curve in the direction sought with a large enough effect; inconclusive = small, poorly fitted or top-dose-only effect, or another doubt; inactive = no such curve, though single readings can be large; an effect the other way counts as inactive or inconclusive.

SMILES | Chronic BCR inh | Tb PFK inh-1 | Pin1 inh | PGK inhibitor | PI4K2A block | TbPFK ATP | Tb PFK inh-2
O=Cc1cn(Cc2cccc([N+](=O)[O-])c2)c2ccccc12 | -13% | ? | -2% | i | 4 | ? | -24%
O=C(Nc1ccc(Cl)c(Cl)c1)N1CCSC1c1ccco1 (centres undefined) | ? | 13µM* | 23% | i | -2 | 12% | -11%
CN1CCc2nc3sc(C(=O)C45CC6CC(CC(C6)C4)C5)c(N)c3cc2C1 | -2% | ? | 20% | -1% | -13 | -34% | ?
Brc1ccc(CN2C3=NCCCN3c3ccccc32)cc1 | ? | ? | -5% | -10% | -3 | 27µM* | ?
CCCN1C(=O)/C(=C/c2ccc(C)o2)NC1=S | 17% | ? | . | . | . | . | .
COc1cc(F)c(S(=O)(=O)N2CCN(S(=O)(=O)c3ccc(NC(C)=O)cc3)CC2)c(F)c1 | . | . | 4% | . | . | . | .
Cc1ccnc(NS(=O)(=O)c2ccc(NC(=O)Cc3ccc(Cl)cc3)cc2)n1 | -4% | 27µM* | -7% | -6% | -2 | 15µM* | ?
COc1ccc(N2C(=O)/C(=C/c3cccs3)C(=O)NC2=S)cc1 | ? | 3% | ? | -3% | -23 | . | .
O=C(COC(=O)c1cc2c(s1)CCC2)Nc1ccc(F)cc1 | -14% | 11µM* | ? | ? | -20 | ? | ?
O=C(CNC(=O)c1ccccc1)OC(C(=O)Nc1ccc2c(c1)OCO2)c1ccccc1 (centres undefined) | . | . | 1% | . | . | . | .
Clc1ccc2scc(CN3CCCCC3)c2c1 | ? | ? | 0% | -1% | 0 | ? | ?
C[C@]12Cc3cn[nH]c3C[C@@H]1CC[C@@H]1[C@@H]2CC[C@@]2(C)[C@H]1CC[C@]2(C)O | . | . | . | . | 2 | . | .
CCn1cnc2c(Nc3ccc(Cc4cccnc4)cc3)nc(C#N)nc21 | . | . | 1% | . | . | . | .
Cc1[nH]nc2c1C(c1ccco1)C(C#N)=C(N)O2 (centres undefined) | ? | -19% | 1% | 5% | 6 | . | .
O=[N+]([O-])c1ccc([S+](=O)([O-])N2CCN([S+](=O)([O-])c3ccc4c(c3)OCCO4)CC2)c([N+](=O)[O-])c1 | . | . | -19% | . | . | . | .
O=C1CCCC2=C1C1(CCS(=O)(=O)C1)N=C(Nc1nc3ccccc3o1)N2 (centres undefined) | . | . | -2% | . | . | . | .
COc1cccc(CC(=O)Nc2ccc(S(=O)(=O)Nc3nccs3)cc2)c1 | 4% | 19µM* | 0% | -1% | -2 | 19µM* | ?
COCC(=O)Nc1ccc(S(=O)(=O)Nc2cc(C)nc(C)n2)cc1 | -2% | 0% | -5% | -3% | 6 | . | .
O=[N+]([O-])c1ccc(CNc2ccc(Cl)cc2)s1 | ? | 27µM* | -9% | -5% | -2 | 12µM* | 27µM*
